A549 viability – Nrf2 qHTS screen for inhibitors: counterscreen for cytotoxicity | A549 ARE-Fluc cells, CellTiter-Fluor viability, 18-24 h | Potency, µM (top dose mostly 46 µM), inactives show top-dose activity change, negative = cytotoxicity, most hits filed as inhibitors | hit rate 0.16% among 390,000 | AID 504648, 2011; note: potency is the fitted concentration of half-maximal effect; % is set by controls: 0 for no effect and ±100 for the full control effect
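Cytotoxicity counterscreen: CellTiter-Fluor fluorescence was measured in A549 ARE_Fluc cells after 18-24 h of compound exposure in a concentration series. The subsequent BugLite luminescent read reports ARE-luciferase activity.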
Nrf2 ARE act – qHTS of Nrf2 Activators. AREc32 ARE-luciferase reporter (MCF7-derived line), luminescence, 24 h. Potency, µM (highest dose often 46.1 µM), for inactives: at the highest dose activation, usual class: activators. hit rate 0.31% among 410,000. AID 624171, 2012; note: potency is the fitted concentration of half-maximal effect; % of control where 0% means no effect; nearly all actives have a fitted effect of over 65% in size
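Cells of the AREc32 ARE-luciferase line are plated in OPTI-MEM containing 5% FBS and left overnight at 37 deg C. Compounds are pinned in, incubation continues 24 hr, and firefly luciferase signal is then measured.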
LDHA block – qHTS assay for inhibitors of human lactate dehydrogenase; L-lactate dehydrogenase A chain (Homo sapiens), P00338; purified LDHA, NADH/diaphorase-resazurin fluorescence; active compounds read low; activity change, % (values are at about 110 or 230 µM); hit rate 0.15% among 480,000; in the data active = activity change below about -30%; inconclusive = mostly about -25% to -30%;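 note: plate controls were DMSO wells for no effect and wells without enzyme for full effect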
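LDH5 2 nM; NADH 0.06 mM, pyruvate 0.2 mM; 200 mM Tris pH 7.4, EDTA, Tween-20; 5 min RT. Detection: diaphorase 0.133 mg/mL + resazurin 37 µM, fluorescence ex540/em590 at 0 and 20 min; normalized to enzyme-free and DMSO wells.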
12-LOX inh – Primary qHTS assay for inhibitors of human arachidonate 12S-lipoxygenase (ALOX12): Round 2; purified 12hLO, xylenol orange hydroperoxide absorbance; Potency, µM (doses to about 108 µM), for the others: at the highest dose activity change, negative = inhibition, usual class: inhibitors; hit rate 1.1% among 580,000; AID 1671190, 2021; note: potency is the fitted concentration of half-maximal effect; % is set by controls: 0 for no effect and ±100 for the full control effect
Target sequence (P18054 whole entry, looked up): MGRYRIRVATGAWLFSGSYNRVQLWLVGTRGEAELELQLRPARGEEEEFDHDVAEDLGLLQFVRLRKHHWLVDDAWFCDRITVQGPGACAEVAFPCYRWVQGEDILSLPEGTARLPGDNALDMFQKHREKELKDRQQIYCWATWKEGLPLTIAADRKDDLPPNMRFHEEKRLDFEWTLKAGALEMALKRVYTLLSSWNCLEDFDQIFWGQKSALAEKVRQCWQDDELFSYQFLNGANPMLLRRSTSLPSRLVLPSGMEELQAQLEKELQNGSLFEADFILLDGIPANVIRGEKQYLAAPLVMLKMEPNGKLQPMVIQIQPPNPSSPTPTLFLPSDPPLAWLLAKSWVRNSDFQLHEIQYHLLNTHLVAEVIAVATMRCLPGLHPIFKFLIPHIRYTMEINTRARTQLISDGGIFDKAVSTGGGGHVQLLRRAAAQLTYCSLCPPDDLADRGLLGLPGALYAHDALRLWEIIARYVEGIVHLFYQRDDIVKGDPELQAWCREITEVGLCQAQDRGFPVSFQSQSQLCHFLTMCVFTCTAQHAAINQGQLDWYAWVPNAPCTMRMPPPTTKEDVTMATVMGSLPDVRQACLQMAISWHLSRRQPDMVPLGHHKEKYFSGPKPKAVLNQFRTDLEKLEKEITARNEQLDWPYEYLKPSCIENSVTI
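Hydroperoxide product was detected by ferrous iron/xylenol orange as the 573 to 405 nm absorbance ratio. Arachidonic acid at 40 uM (final) was turned over for 30 min at room temperature by 150 nM human 12hLO, pH 7.0 Hepes buffer, after 15 min compound preincubation.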
ERG-DNA inh – qHTS for Small Molecule Inhibitors of the ERG Ets/DNA interaction. Transcriptional regulator ERG (Homo sapiens), P11308. Potency, µM (doses to about 76.9 µM), for inactives: top-dose FP activity, negative = inhibition, actives largely listed as inhibitors. AID 624246, 2012. hit rate 0.028% among 370,000. fluorescence polarization, His-ERG Ets domain / labelled DNA; active = well fitted inhibition curve with a large enough effect in the polarisation, with a control signal flat; inconclusive = small, poorly fitted or top-dose-only effect, or effect the other way, or a change in a side signal; inactive = no such curve, though single readings can be large or run the other way; the % refers to the polarisation;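 note: polarization taken with two DNA probes labelled with fluorescein and Texas red; potency is the fitted concentration of half-maximal effect; % of control where 0% means no effect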
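His-tagged ERG Ets domain (1 uM in the protein solution; 300mM KCl, 50mM Tris-HCl, 1mM EDTA, 1mM DTT, pH 7.5) received compound, then a probe mix of 5 nM fluorescein-DNA and 100nM Texas-615-DNA. Fluorescence polarization was read for both dyes.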
Nrf2 block – Nrf2 qHTS screen for inhibitors; A549 ARE-Fluc reporter, luciferase luminescence, 18-24 h; Potency, µM (top dose mostly 46 µM), for inactives: top-dose activity change, negative = inhibition, hits mostly inhibitors; hit rate 2.1% among 360,000; AID 504444, 2011; note: potency is the fitted concentration of half-maximal effect; % is set by controls: 0 for no effect and ±100 for the full control effect; nearly all actives have a fitted effect of over 60% in size
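Nrf2 activity is the BugLite luminescence, read 15 min after reagent at room temperature, following CellTiter-Fluor cytotoxicity readout (30 min, 37C). Compound titrations were applied for 18-24 h to 5000 A549 ARE_Fluc cells/well in 5% FBS OPTI-MEM.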
Numbers without * were called inactive; ? = inconclusive; / = not tested or not shown. Hits are enriched below; roughly 2.7% of the tested compounds scored in any of these assays. Unless noted, calls come from the whole dose curve; as a rule, active = well fitted curve in the direction sought with a large enough effect; inconclusive = small, poorly fitted or top-dose-only effect, or another doubt; inactive = no such curve, though single readings can be large; an effect the other way counts as inactive or inconclusive.

SMILES	A549 viability	Nrf2 ARE act	LDHA block	12-LOX inh	ERG-DNA inh	Nrf2 block
O=C(c1cccc(Cl)c1)N1CCC2(CC1)NC(=O)N(c1ccccc1Cl)N2	/	/	/	1.58µM*	/	/
CCOc1ccc(CCNC(=O)c2cc3ccccn3n2)cc1OCC	-6.7%	2.3%	-2.9	13.9%	-3.6%	20.6µM*
Cc1cc(S(=O)(=O)N(Cc2ccc(C(C)C)cc2)CC2CCCO2)ccc1-n1cnnn1 (stereo not given)	-10.4%	-0.6%	2.2	24.3%	/	23.1µM*
Clc1ccccc1-c1nc2ccccc2[nH]1	-0.9%	5.5%	0.9	193.7%	12.6%	?
COc1cc2c(cc1OC)C1=NC(=O)CN1C(SCc1ccccc1C)=N2	-15.1%	0.7%	0.0	0.0%	4.7%	9.2µM*
COc1ccc(C(=O)Oc2ccc(=O)n(-c3ccccc3)n2)cc1	/	-0.1%	-0.3	0.0%	6.0%	1.64µM*
COCc1cc(=O)[nH]c(Nc2nc3ccc(C)cc3o2)n1	?	12.6µM*	1.1	1.9%	3.1%	?
OCc1nc2ccccc2n1CC(O)COc1c(Cl)cccc1Cl (stereo not given)	/	/	-3.3	23.7%	/	/
O=c1oc2ccc(Cl)cc2nc1/C=C(\O)c1cccs1	1.5%	?	10.7	-145.6%	1.9%	?
Cc1ccc(Nc2nc3nonc3nc2Nc2cccc(C(F)(F)F)c2)cc1Cl	7.31µM*	-1.6%	-5.5	?	-5.3%	3.26µM*
CN=C1S/C(=C/c2ccc(C)s2)C(=O)N1C	/	/	0.9	-1.1%	/	/
O=C(CCSc1nc2ccccc2s1)Nc1ccc(F)cc1	/	/	2.3	0.4%	/	/
CCOc1cc(/C=C2/C(=O)ON=C2C)ccc1OCc1ccccc1F	?	2.0%	-3.4	?	/	4.11µM*
O=C(Nc1ccccn1)C1COc2ccccc2O1 (stereo not given)	-2.7%	8.5%	-4.1	-12.3%	/	?
COc1cccc(C(=O)NCCNC(=O)c2cn(C)c3ccccc23)c1	/	/	-3.3	2.6%	/	/
COc1ccc(NS(=O)(=O)c2ccc(N/N=C(\C)c3ccncc3)c([N+](=O)[O-])c2)cc1	?	-0.1%	2.0	4.7%	3.7%	20.6µM*
CCc1ccc(NC(=O)c2nc(S(=O)(=O)Cc3ccccc3)ncc2Cl)cc1	/	/	/	13.6%	/	/
O=C(Cc1coc2cc3c(cc12)CCC3)OCCOc1ccccc1	/	/	10.0	-33.5%	/	/
Cc1ccc(CSC2=Nc3ccccc3C3=NC(=O)CN23)cc1	-10.7%	5.1%	-0.8	-16.7%	-24.2%	-3.4%
Cc1cc(CS(=O)(=O)CC(=O)NC2CC2)on1	/	/	4.3	?	/	/
CCCCN(CCCC)CC(O)Cn1cc(/C=C/C(=O)c2ccccc2)c2ccccc21 (stereo not given)	?	9.8%	1.2	44.7µM*	5.8%	-4.1%
CCCc1ccc(OCC)c(-c2csc(N)n2)c1	/	/	9.4	?	/	/
Cc1cc(Br)ccc1OCC(=O)N(Cc1nc(-c2ccccc2)no1)C(C)C	-1.7%	0.6%	1.7	6.3%	-0.5%	18.4µM*
COc1ccccc1COC(=O)N/C=C/c1ccco1	0.1%	14.9%	-4.1	50.1µM*	4.3%	?
O=C(c1ccncc1)N(Cc1cccs1)C1CC1	/	/	-0.3	-6.9%	/	/
SMILES	A549 viability	Nrf2 ARE act	LDHA block	12-LOX inh	ERG-DNA inh	Nrf2 block
COc1ccc(-c2ccc(=O)n(CCNC(=O)Cc3ccc(Br)cc3)n2)cc1	/	/	-0.4	5.8%	/	/
C=CCNC(=O)c1ccccc1NC(=O)/C=C/c1cccc2ccccc12	/	/	-0.5	-5.9%	/	/
O=C(N/N=C/c1cc(Br)c(Br)o1)c1cc2ccccc2o1	-10.1%	0.0%	-43.6*	-7.0%	10.7%	?
CC1CCC(C(C)C)/C(=N/NC(N)=O)C1 (stereo not given)	/	/	-2.6	-8.8%	/	/
Cc1cc(C(c2ccc(C)o2)c2ccc(C)o2)c(O)c([N+](=O)[O-])c1	-5.9%	4.4%	10.0	35.5µM*	-7.9%	2.0%
O=C(COC(=O)CCN1C(=O)/C(=C\C=C\c2ccccc2)SC1=S)Nc1cc(F)ccc1F	?	-0.8%	-8.3	?	27.3%	8.2µM*
Cc1ccc(C(=O)/C=C/c2ccc3ccccc3c2)o1	/	/	12.2	?	/	/
COC(=O)C1=C(C)C(C(C)=O)(C(=O)OC)NC(C)=C1c1ccccc1Cl (stereo not given)	/	/	12.1	?	/	/
Cc1cccc(Oc2c(C(F)(F)F)oc3cc(OC(=O)c4cncc(Br)c4)ccc3c2=O)c1	/	/	12.9	8.91µM*	/	/
COc1ccccc1NC(CC(=O)c1ccccc1)C(=O)OCC(=O)c1ccc(C)cc1 (stereo not given)	-0.6%	11.8%	3.0	-7.9%	/	?
O=C(CC1C(=O)NCCN1C(=O)Nc1ccc(Cl)cc1)Nc1ccc(F)cc1 (stereo not given)	12.1%	9.1%	1.2	39.8µM*	2.4%	9.3%
Brc1ccc(-c2cc3ccccn3c2)cc1	/	/	5.1	14.1µM*	/	/
O=C(CSC(=S)N1CCCC1)c1cc(Br)cc(Br)c1O	-5.1%	6.4%	9.8	14.1µM*	64.3%	-13.0%
CC(C)CNC(=O)CSc1ncc(-c2ccc(F)cc2)o1	/	/	7.9	?	/	/
C/C=C/C=C/C(=O)NC(C)c1ccc(F)cc1F (stereo not given)	/	/	-1.6	?	/	/
Cc1ccc(NCCC(=O)c2cccs2)cc1C	3.0%	22.4µM*	-5.4	-10.6%	-12.0%	?
COc1ccc(C(=O)NC(=S)NNC(=O)c2ccc(C)cc2)cc1	-16.9%	8.3%	-11.0	?	-8.1%	?
COc1cc2oc(=O)c(CC(=O)NCc3ccc4c(c3)OCO4)c(C)c2cc1Cl	/	/	6.5	-0.1%	/	/
Cc1ccc(C(=O)Nc2cccnc2)cc1S(=O)(=O)N1CCCCC1	-4.3%	0.7%	-12.0	3.1%	-3.7%	20.6µM*
CN(CCc1ccccc1)c1cc2c(c3c1ccn3C)C1CCC2C1 (stereo not given)	/	0.0%	8.8	44.7µM*	/	/

Screening data: PubChem BioAssay, National Center for Advancing Translational Sciences (NCATS)
